Assay results as given in the supplement of paper PMC9262897, “Low-cost anti-mycobacterial drug discovery using engineered E. coli” (Nature Communications, 2022).
Counter-ions that a name gives are not always drawn. ± gives the standard deviation of the averaged measurements.

Columns and labels:
Test in all cases: growth (OD600 after 10 h); higher = more growth (less inhibition)
[1] = tested on: E. coli TESEC Alr+ wild-type control; conditions: compound 0.1 mM; raw OD600 reference: median of DMSO wells 0.241, cell-free background 0.041
Protocol: (§1)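 TESEC Mtb Alr E. coli, or the Alr+ wild-type control, in 384-well plates with Prestwick library compounds at 0.1 mM and 1% DMSO, across arabinose induction levels of 1E3 to 1E7 nM. Growth is read as OD600 after 10 h at 37 °C in triplicate biological replicates.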

E. coli TESEC Mtb Alr [2] = conditions: compound 0.1 mM
Protocol: as §1

E. coli TESEC Mtb Asd = conditions: compound 0.1 mM
Protocol: (§2)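 TESEC E. coli strains in which the native enzyme is deleted and replaced by arabinose-inducible Mtb Asd, DapB, CysH or TrpD, each grown in its selective medium. Strains were screened against the Prestwick library at 0.1 mM and 1% DMSO in 384-well format at low and high arabinose induction. Growth is read as OD600 after 10 h in triplicate.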

E. coli TESEC Mtb DapB = conditions: compound 0.1 mM
Protocol: as §2

E. coli TESEC Mtb Alr [3] = conditions: compound 0.1 mM; remark: listed apart in the source
Protocol: (§3)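 TESEC Mtb Alr E. coli (ΔaraC ΔtolC ΔentC Δalr ΔdadX, arabinose-inducible Mtb Alr) or the Alr+ wild-type control strain, grown in defined M9-fructose medium without D-alanine in 96-well plates with Prestwick library compounds at 0.1 mM and 1% DMSO. Low Alr induction is 0.1 µM arabinose and high induction is 10 mM arabinose.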

[4] = tested on: E. coli TESEC Alr+ wild-type control; conditions: compound 0.1 mM; raw OD600 reference: median of DMSO wells 0.49, cell-free background 0.052
Protocol: as §3

[5] = arabinose 1000 nM, raw OD600 reference: median of DMSO wells 0.294, cell-free background 0.041
[6] = arabinose 10000 nM, raw OD600 reference: median of DMSO wells 0.264, cell-free background 0.041
[7] = arabinose 100000 nM, raw OD600 reference: median of DMSO wells 0.201, cell-free background 0.041
[8] = arabinose 1000000 nM, raw OD600 reference: median of DMSO wells 0.193, cell-free background 0.041
[9] = arabinose 10000000 nM, raw OD600 reference: median of DMSO wells 0.146, cell-free background 0.041
[10] = arabinose induction (level): High, raw OD600 reference: median of DMSO wells 0.331, cell-free background 0.041
[11] = arabinose induction (level): Low, raw OD600 reference: median of DMSO wells 0.417, cell-free background 0.041
[12] = arabinose induction (level): High, raw OD600 reference: median of DMSO wells […], cell-free background 0.041
[13] = arabinose induction (level): Low, raw OD600 reference: median of DMSO wells 0.227, cell-free background 0.041
[14] = arabinose 100 nM, raw OD600 reference: median of DMSO wells 0.413, cell-free background 0.052
[15] = arabinose 10000000 nM, raw OD600 reference: median of DMSO wells […], cell-free background 0.052

Compound	growth [1]	growth (E. coli TESEC Mtb Alr [2]; [5])	growth (E. coli TESEC Mtb Alr [2]; [6])	growth (E. coli TESEC Mtb Alr [2]; [7])	growth (E. coli TESEC Mtb Alr [2]; [8])	growth (E. coli TESEC Mtb Alr [2]; [9])	growth (E. coli TESEC Mtb Asd; [10])	growth (E. coli TESEC Mtb Asd; [11])	growth (E. coli TESEC Mtb DapB; [12])	growth (E. coli TESEC Mtb DapB; [13])	growth (E. coli TESEC Mtb Alr [3]; [14])	growth (E. coli TESEC Mtb Alr [3]; [15])	growth [4]
OCCN1CCN(CCCN2c3ccccc3Sc3ccc(C(F)(F)F)cc32)CC1 [Fluphenazine dihydrochloride]	0.0421 ± 0.0038	0.041 ± 0.0026	0.0391	0.03987 ± 0.00021	0.03867 ± 0.00012	0.0405 ± 0.00052	0.0496 ± 0.00091	0.0515 ± 0.0021	0.0483 ± 0.00055	0.15 ± 0.1	0.286 ± 0.21	0.0529 ± 0.00081	
CN(C)CCC[C@@]1(c2ccc(F)cc2)OCc2cc(C#N)ccc21 [Escitalopram oxalate]	0.201 ± 0.0062	0.281 ± 0.014	0.251 ± 0.015	0.199 ± 0.0081	0.157 ± 0.0041	0.143 ± 0.007	0.297 ± 0.14	0.398 ± 0.064	0.179 ± 0.012	0.202 ± 0.014	0.412 ± 0.011	0.352 ± 0.0066	0.435 ± 0.007
CN(C)CCC=C1c2ccccc2C=Cc2ccccc21 [Cyclobenzaprine hydrochloride]	0.1703 ± 0.0014	0.204 ± 0.016	0.247 ± 0.011	0.172 ± 0.011	0.0898 ± 0.0029	0.125 ± 0.0031	0.161 ± 0.0091	0.262 ± 0.022	0.175 ± 0.011	0.203 ± 0.027	0.401 ± 0.0064	0.231 ± 0.018	0.5608 ± 0.002
CC[C@@H]1C(=O)OC[C@@H]1Cc1cncn1C [Pilocarpine nitrate]	0.231 ± 0.0064	0.247 ± 0.037	0.244 ± 0.011	0.204 ± 0.032	0.18 ± 0.0025	0.145 ± 0.0063	0.222 ± 0.012	0.279 ± 0.044	0.199 ± 0.016	0.222 ± 0.023	0.391 ± 0.0052	0.319 ± 0.044	
CCN(CC)CCOc1ccc(C(=C(Cl)c2ccccc2)c2ccccc2)cc1 [Clomiphene citrate (Z,E)]	0.0417 ± 0.00081	0.04167 ± 0.00032	0.04553 ± 0.00029	0.0433 ± 0.0019	0.0493 ± 0.00052	0.0428 ± 0.00085	0.0496 ± 0.0019	0.0482 ± 0.00099	0.04853 ± 0.00015	0.0475 ± 0.00049	0.0696 ± 0.034	0.0856 ± 0.015	0.0537 ± 0.00085
COc1cc(C(=O)NS(=O)(=O)c2ccccc2C)ccc1Cc1cn(C)c2ccc(NC(=O)OC3CCCC3)cc12 [Zafirlukast]	0.125 ± 0.0034	0.0976 ± 0.0046	0.0651 ± 0.0044	0.164 ± 0.0027	0.128 ± 0.0091	0.168 ± 0.0084	0.193 ± 0.022	0.12 ± 0.047	0.179 ± 0.018	0.213 ± 0.033	0.257 ± 0.018	0.215 ± 0.024	
O=C(Nc1cccc2c(=O)cc(-c3nnn[nH]3)oc12)c1ccc(OCCCCc2ccccc2)cc1 [Pranlukast]	0.23 ± 0.0033	0.238 ± 0.0077	0.196 ± 0.0094	0.227 ± 0.0058	0.144 ± 0.0097	0.178 ± 0.0095	0.236 ± 0.0051	0.238 ± 0.014	0.158 ± 0.014	0.195 ± 0.015	0.424 ± 0.0063	0.308 ± 0.013	
C[C@H]1[C@H](NC(=O)/C(=N\OC(C)(C)C(=O)O)c2csc(N)n2)C(=O)N1S(=O)(=O)O [Aztreonam]	0.161 ± 0.011	0.0624 ± 0.0045	0.0463 ± 0.0008	0.136 ± 0.014	0.177 ± 0.005	0.172 ± 0.0037	0.161 ± 0.009	0.11 ± 0.0038	0.188 ± 0.0055	0.186 ± 0.026	0.0511 ± 0.0047	0.277 ± 0.016	
NS(=O)(=O)c1cc(C(=O)O)c(NCc2ccco2)cc1Cl [Furosemide]	0.244 ± 0.0029	0.303 ± 0.0075	0.2547 ± 0.00051	0.242 ± 0.024	0.18 ± 0.0021	0.148 ± 0.0056	0.353 ± 0.011	0.408 ± 0.054	0.181 ± 0.0028	0.194 ± 0.0081	0.406 ± 0.012	0.353 ± 0.014	
CCS(=O)(=O)CCn1c([N+](=O)[O-])cnc1C [Tinidazole]	0.237 ± 0.0086	0.286 ± 0.011	0.256 ± 0.0041	0.198 ± 0.0079	0.169 ± 0.0069	0.139 ± 0.005	0.345 ± 0.048	0.405 ± 0.013	0.204 ± 0.0081	0.212 ± 0.027	0.402 ± 0.0095	0.315 ± 0.0068	
O=C(O)COC(=O)Cc1ccccc1Nc1c(Cl)cccc1Cl [Aceclofenac]	0.154 ± 0.0035	0.205 ± 0.019	0.223 ± 0.015	0.12 ± 0.007	0.141 ± 0.0064	0.132 ± 0.012	0.205 ± 0.026	0.263 ± 0.011	0.156 ± 0.0075	0.176 ± 0.028	0.352 ± 0.034	0.244 ± 0.015	
CC1(C)O[C@@H]2C[C@H]3[C@@H]4C[C@H](F)C5=CC(=O)C=C[C@]5(C)[C@H]4[C@@H](O)C[C@]3(C)[C@]2(C(=O)CO)O1 [Flunisolide]	0.204 ± 0.015	0.297 ± 0.0098	0.261 ± 0.0019	0.192 ± 0.011	0.159 ± 0.0049	0.138 ± 0.0048	0.342 ± 0.064	0.458 ± 0.025	0.214 ± 0.021	0.241 ± 0.01	0.4 ± 0.0095	0.335 ± 0.012	
CCOC(=O)C1=C[C@]2(CC)CCCN3CCc4c(n1c1ccccc41)[C@@H]32 [Vinpocetine]	0.216 ± 0.0075	0.271 ± 0.015	0.25 ± 0.0089	0.184 ± 0.015	0.145 ± 0.005	0.143 ± 0.0046	0.232 ± 0.0031	0.379 ± 0.069	0.164 ± 0.0032	0.191 ± 0.0094	0.4094 ± 0.0032	0.337 ± 0.016	
